High-throughput results as filed in PubChem.
ATXN viability: cell viability loss in ATXN counter-screen | Potency, µM (doses to about 56.7 µM), hits mostly cytotoxic | S2 cells (HEK-293 line with an ATXN2-luciferase reporter) viability, CellTiter-Fluor protease fluorescence, 24 h | hit rate 0.49% among 400,000 | AID 651635; note: nearly all actives have a fitted effect of over 40% in size
HepG2 tox: HepG2 cytotoxicity, counter-screen for TGF-b inhibitors. HepG2 CAGA-GFP viability, ATP luminescence, 18 h. Potency, µM (top dose mostly 46.1 µM), for inactives: top-dose activity change, negative = cytotoxicity, hits mostly cytotoxic. hit rate 0.76% among 410,000
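CellTiter-Glo luminescence gave cytotoxicity after 18 hours at 37 degrees C. The cells were HepG2 CAGA-GFP in 1% FBS DMEM, stimulated with 500 pg/mL TGF-beta after compound addition. %Activity was normalised to no-cell wells (complete cell-killing) and DMSO (no toxicity), and curves were fitted and classified.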
ATXN2 expr inh: ATXN2 expression inhibition; Potency, µM (doses to about 57 µM), for the others: at the highest dose activity change, negative = inhibition, actives largely listed as inhibitors; hit rate 0.72% among 360,000; HEK-293 ATXN2-luciferase reporter, luminescence, 24 h; AID 1745845; note: % is set by controls: 0 for no effect and ±100 for the full control effect; nearly all actives have a fitted effect of over 55% in size
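ATXN2-luciferase reporter cells (luciferase flanked by upstream and downstream ATXN2 gene portions) were treated 24 h at 37 °C with compounds at up to 57 uM. SteadyGlo luminescence gave expression; GF-AFC fluorescence gave viability.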
TGFb inhibitor: TGF-b pathway inhibition | HepG2 CAGA-GFP TGF-b/SMAD3 reporter, GFP fluorescence, 18 h; TGF-beta stimulated, 500 pg/mL final | Potency, µM (series often up to 46.1 µM), for inactives: at the highest dose activity, negative = inhibition, most hits filed as inhibitors | hit rate 1.2% among 410,000 | AID 588855; note: % is set by controls: 0 for no effect and ±100 for the full control effect; nearly all actives have a fitted effect of over 65% in size
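Cell-based qHTS in HEPG2 carrying a CAGA-GFP Smad reporter; compounds added before 500 pg/mL final TGF-beta, 18 h incubation at 37 degrees C, GFP fluorescence quantified per cell by imaging cytometry.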
TDP1 cell CPT: DT40-hTDP1 cell growth loss with CPT; chicken DT40 Tdp1-/-;hTDP1 cells + 20 nM CPT, ATP luminescence, 48 h; Potency, µM (doses to about 46.2 µM), for inactives: at the highest dose activity change, negative = growth inhibition, usual class: inhibitors; hit rate 12% among 420,000; AID 686979; note: % is set by controls: 0 for no effect and ±100 for the full control effect; nearly all actives have a fitted effect of over 55% in size
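Chicken DT40 Tdp1-/- cells complemented with human TDP1, 400 cells/well, exposed to compounds plus 20 nM camptothecin for at least 48 h at 37 C; viability read as ATP content by CellTiter-Glo luminescence.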
DT40 TDP1 no CPT: qHTS for Inhibitors of human tyrosyl-DNA phosphodiesterase 1 (TDP1): qHTS in cells in absence of CPT; hit rate 15% among 420,000; Potency, µM (doses to about 46.2 µM), inactives show at the highest dose activity change, negative = growth inhibition, actives largely listed as inhibitors; AID 686978, 2013; DT40 Tdp1-/- hTDP1 cells, no CPT, ATP luminescence, 48 h; note: % is set by controls: 0 for no effect and ±100 for the full control effect; nearly all actives have a fitted effect of over 55% in size
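Luminescent ATP content (CellTiter-Glo) served as the growth readout. Knockout chicken DT40 cells expressing human TDP1 were exposed to compounds without camptothecin for a minimum 48 hr at 37 °C.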
Starred values were filed as active, the others as inactive; i = inactive; ? = inconclusive; . = no result given; [ ] = remark or other dose. Most compounds without a hit are left out; they make up all but 17% or so of the library. Calls come from the whole dose curve; as a rule, active = well fitted curve in the direction sought with a large enough effect; inconclusive = small, poorly fitted or top-dose-only effect, or another doubt; inactive = no such curve, though single readings can be large; an effect the other way counts as inactive or inconclusive. Potency is the fitted concentration of half-maximal effect.

SMILES	ATXN viability	HepG2 tox	ATXN2 expr inh	TGFb inhibitor	TDP1 cell CPT	DT40 TDP1 no CPT
Cc1ccc(S(=O)(=O)Nc2cc(Cl)c(O)c3ncccc23)cc1	i	2.8µM*	11µM*	6.3µM*	2.3µM*	5.2µM*
COc1cc(OC)c2c(-c3ccccc3)cc(=O)oc2c1C(CCN1CCCCC1)c1ccc2c(c1)OCO2 (stereo unspecified)	?	-26%	-17%	?	9.2µM*	7.3µM*
COc1cc(Nc2ncc3c(n2)CCN(C(=O)Nc2ccc(C(C)C)cc2)C3)cc(OC)c1OC	i	-22%	?	?	?	12µM*
COCCCn1c(=O)c2sccc2n(Cc2cccc(F)c2)c1=O	i	12%	-5%	0%	-20%	-15%
CC1CN(c2nc3c(c(=O)n(Cc4ccc(Cl)cc4)c(=O)n3C)n2C)CC(C)O1 (stereo unspecified)	i	-7%	-25%	8%	?	26µM*
CCOC(=O)c1c(C)oc2nc(C)nc(NCc3ccc(Cl)cc3)c12	i	-4%	2%	-3%	?	?
CC1CCc2nc(/C(C#N)=C/c3ccncc3)sc2C1 (stereo unspecified)	.	-6%	71%	-25%	18µM*	?
CCOc1ccc(N=Nc2c(C)noc2C)cc1	i	-5%	4%[11.3 µM]	3%	6%	18%
CCCOc1ccccc1OCC(=O)Nc1cc(Cl)ccc1-n1cncn1	i	-3%	-8%	0%	?	?
COc1ccc2c(c1)c1c(c(=O)n(-c3cccc(C)c3)c(=O)n1CC(=O)NCCC1=CCCCC1)n2C	?	3%	16%	-10%	-12%	-27%
COc1ccccc1-c1cccc([C@@H]2C[C@H]3[C@H](CON3C)CN2C(=O)CCc2ccccc2)c1	?	-23%	-8%	-7%	18µM*	?
CC(=O)NC(CSC(CC(=O)c1ccco1)c1ccc(C)cc1)C(=O)O (stereo unspecified)	?	-70%	-18%	?	?	16µM*
COc1ccc(C(=O)C2CCCN(C(=O)/C=C/c3ccccn3)C2)c(C)c1 (stereo unspecified)	i	-38%	-21%[11.3 µM]	-9%	-4%	?
O=C(CNC(=O)C1CCCCC1)NC1=NCCS1	i	-28%	-2%	-3%	26µM*	?
Cc1nc(SCC(=O)c2cc3ccccc3oc2=O)c(C#N)c(-c2ccccc2)c1C(=O)Nc1ccccc1	i	2%	-14%	-2%	?	18µM*
Cc1sc(NC(=O)C2=COCCO2)c(C(N)=O)c1C	i	-3%	10%	21%	7%	-12%
COc1ccccc1/C=C1\CCCC2=C1Nc1nnnn1C2c1ccccc1OC (stereo unspecified)	i	-35%	-12%	13µM*	12µM*	12µM*
CCOc1ccccc1OCCCC(=O)Nc1sccc1C(N)=O	i	4%	21%	?	?	16µM*
N=c1oc2ccc(Br)cc2cc1C(=O)NCc1ccc(F)cc1	i	11%	0%	9%	?	8.2µM*
C[C@](O)(C(=O)Nc1ccc(S(=O)(=O)c2ccccc2)cc1)C(F)(F)F	.	.	.	.	-4%	?
COc1ccccc1NC(=O)C1=C(C)Nc2nnnn2C1c1ccccc1OC (stereo unspecified)	i	2%	0%	-5%	6%	-8%
Cc1ccc(C)c(C(Nc2ccccc2)c2ccc3ccc(C)nc3c2O)c1 (stereo unspecified)	.	.	.	.	21µM*	18µM*
Cc1ccc(C2CC(c3ccccc3)=NN2C(=S)Nc2ccccc2)o1 (stereo unspecified)	i	8%	1%	-3%	3.3µM*	5.8µM*
CCCCN(CC)c1nc(-c2ccncc2)nc2ccccc12	i	-112%	66%	?	16µM*	?
Cn1c(=O)[nH]c(=O)c2cc(C(=O)c3cc(F)ccc3O)cnc21	i	-28%	-16%	1%	-12%	?
SMILES	ATXN viability	HepG2 tox	ATXN2 expr inh	TGFb inhibitor	TDP1 cell CPT	DT40 TDP1 no CPT
CC(C)CC1NC(=O)N(CC(=O)N2CCCc3ccccc32)C1=O (stereo unspecified)	i	-11%	-18%	-22%	17%	-2%
Cc1ccc(Cl)cc1NC(=O)N1CCc2cc(S(=O)(=O)N3CCC(C)CC3)ccc21	.	-7%	.	.	-26%	-11%
Cc1ccc2nc(Cl)c(C3CC(c4ccco4)=NN3C(=O)CCCC(=O)O)cc2c1 (stereo unspecified)	i	-12%	-4%	-1%	-9%	-20%
COc1ccccc1N1CCN(C(=O)/C=C/c2c(Cl)nc3ccccn23)CC1	?	1%	?	3%	10µM*	4.6µM*
COc1ccc(NC(=O)CNC(c2ccccc2)c2ccccc2)cc1	i	2%	.	-11%	?	26µM*
Cc1ccc2c(/C=C/c3ccc(N(C)C)cc3)ccnc2c1	.	-33%	.	?	11µM*	?
CC(C)c1ccc(NC(=O)c2cccc3c2C(=O)N(C2CCCCC2)C3)cc1	i	-1%	15%	-3%	2%	-8%
CC1(C(=O)Nc2cccc(Oc3ccccc3)c2)CCN1Cc1ccccc1OC(F)F (stereo unspecified)	i	-7%	-2%	-18%	?	?
CC(=O)Nc1ccc(S(=O)(=O)NCc2ccncc2)cc1	i	-14%	-18%	6%	9.2µM*	9.2µM*
O=C(Nc1nnc(N2CCCCCC2)s1)Nc1cc(F)ccc1F	i	-1%	12%	0%	-24%	?
O=C(CSc1nnc(-c2ccco2)o1)Nc1c(F)cccc1F	i	-8%	.	6%	-14%	-15%
